Data published in PubChem BioAssay AID463213 (Sanford-Burnham Center for Chemical Genomics, 2010).
Hit rate of the full screen: of about 7,400 compounds, about 4,100 (55%) were called active. So high a share suggests a set chosen from earlier hits. A selection follows. Values without a mark were called inactive.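 How the source made its calls: active means inhibition of yeast growth at or above a set limit in either of two repeat tests at 20 µM; inactive means the rest.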

Test: growth inhibitors of tim10-1 mutant yeast, confirmation, single concentration, luminescence, S. cerevisiae (AID 463213);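 further: tim10-1 mutant grown at permissive 25 °C to find synthetic lethal compounds; 0% = DMSO yeast wells and 100% = medium wells without yeast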
Settings: S. cerevisiae tim10-1 ts strain growth, BacTiter-Glo, 24 h; at 20 µM; stronger effect = higher value

Row | Compound | inhibition
1 | CSc1ccc(S(=O)(=O)NCc2ccc(Cl)cc2)cc1 | 30.4% (active)
2 | COc1ccc(-c2oc3ncn(Cc4ccco4)c(=N)c3c2-c2ccc(OC)cc2)cc1 | 17.6%
3 | COc1cc(Cl)c(C)cc1NC(=O)CSc1nnc(-c2ccco2)n1CC(C)C | 24.4%
4 | CC(C)CC(=O)NC(=S)Nc1ccc(F)cc1F | 24.9%
5 | COc1ccc(NC(=O)c2cc3nc(-c4ccccc4)cc(C)n3n2)cc1OC | 33.3% (active)
6 | Nc1cc(OC(=O)c2ccccc2Br)nn1S(=O)(=O)c1ccccc1 | 33.8% (active)
7 | COc1ccc(C(=O)COC(=O)c2ccc([N+](=O)[O-])s2)cc1OC | 50.6% (active)
8 | COc1ccc(/C=N/Nc2ncnc3sc4c(c23)CCCC4)cc1O | 17.2%
9 | Cc1nc(-c2ccccc2)cn2c1nc1ccccc12 | 36% (active)
10 | O=C1/C(=C\c2ccccc2Cl)SC(=S)N1CCC(=O)N1CCCc2ccccc21 | 27.6%
11 | CN(c1ccccc1)S(=O)(=O)c1ccc(NC(=O)COc2ccccc2)cc1 | 34.2% (active)
12 | O=C(c1cccc(C(=O)N2CCN(c3ccc(F)cc3)CC2)c1)N1CCN(c2ccc(F)cc2)CC1 | 27%
13 | S=c1[nH]nc(CSCc2ccc(Cl)cc2Cl)n1-c1ccccc1 | 24.7%
14 | O=C(CN1CCN(c2ccc(F)cc2)CC1)Nc1cccc(C(F)(F)F)c1 | 23.8%
15 | CCc1ccc(-c2cc3c(=O)n(CC(=O)NCCCN4CCN(Cc5ccccc5)CC4)nc(C)n3n2)cc1 | -46.4%
16 | CCN1/C(=C\c2ccc3ccccc3[n+]2CC)Sc2cc(C)ccc21 | 59% (active)
17 | O=C(/C=C/c1ccccc1)c1ccccc1O | 56.2% (active)
18 | c1ccc(-c2nc(NCc3ccco3)c3ccccc3n2)cc1 | 42% (active)
19 | Cc1ccccc1Nc1nnc(SCC(=O)c2cc3ccccc3o2)s1 | 33.8% (active)
20 | COc1ccc(/C=C2/SC(=O)N(CCCCCC(=O)Nc3ccccc3C(=O)O)C2=S)cc1 | 4.8%
21 | O=C(NC1CCCCC1)c1ccc(-c2ccc(Cl)cc2)o1 | 39% (active)
22 | Clc1ccc(Nc2nc(-c3cccs3)cs2)nc1 | 15%
23 | CS(=O)(=O)c1sc2nc(-c3ccccc3)cc(-c3ccccc3)c2c1N | 33.8% (active)
24 | O=C(c1ccc(CSc2ccccc2)cc1)N1CCCCCC1 | 26.4%

Row | Compound | inhibition
25 | Cc1ccc(-c2ccc(/C=C(\C#N)C(N)=S)o2)c([N+](=O)[O-])c1 | 48.3% (active)
26 | CCCCCCCCCCCCCCCC(=O)OC/C=C(C)/C=C/C=C(C)/C=C/C1=C(C)CCCC1(C)C | 17.2%
27 | CCCCCCCCn1c2c(c(=N)c3c1CCC3)CCCC2 | 30.4% (active)
28 | CCc1ccc(-c2cc(C(=O)NCc3ccco3)c3ccccc3n2)s1 | 32.3% (active)
29 | O=[N+]([O-])c1ccc(N2CCN(c3ccc(O)cc3)CC2)c(Cl)c1 | 30.2%
30 | O=c1c(Cl)c(NCc2ccc(F)cc2Cl)cnn1C12CC3CC(CC(C3)C1)C2 | 44.2% (active)
31 | Cc1ccc(SC(CC(=O)c2ccc(C(C)(C)C)cc2)C(=O)O)cc1 (configuration not stated) | 38.5% (active)
32 | Cc1ccc(-c2cn3cc(C)ccc3n2)cc1 | 43.9% (active)
33 | COCCNC(=O)/C(C#N)=C/c1cccc(OCc2ccccc2)c1 | 70.2% (active)
34 | COC(=O)c1ccc(NC(=O)c2ccccc2NS(=O)(=O)c2ccccc2)cc1 | 19.4%
35 | O=C(O/N=C(/c1ccccc1)c1ccncc1)c1ccccc1[N+](=O)[O-] | 35.3% (active)
36 | c1ccc(-c2nnc3n2NC(c2ccc4c(c2)OCO4)S3)cc1 (configuration not stated) | 34% (active)
37 | C#CCN1C(=O)C(O)(CC(=O)c2cc(OC)ccc2OC)c2ccccc21 (configuration not stated) | 30.6%
38 | CC1(C)CCSC(/C=C/c2ccccc2)=N1 | 49.4% (active)
39 | O=C(ON=C1CCN(S(=O)(=O)c2ccccc2)CC1)c1ccc(Cl)cc1 | 61% (active)
40 | Cc1ccc2c(c1)c1ncnc(N3CCc4ccccc4C3)c1n2C | 22.1%
41 | Fc1ccccc1/C=C1\CCCC2=C1Nc1ncnn1C2c1ccccc1F (configuration not stated) | 30.5% (active)
42 | Cc1ccc(NC(=O)CCOc2ccccc2)cc1S(=O)(=O)Nc1ccccc1Cl | 29.1%
43 | NC(=O)c1sc2nc3c(c(-c4ccccc4)c2c1N)CCC3 | 19.1%
44 | N/C(=N\OC(=O)Cc1ccccc1[N+](=O)[O-])c1ccc(Br)cc1 | 55.3% (active)
45 | N/C(=N\OC(=O)Nc1ccc(Cl)c(Cl)c1)c1ncc(C(F)(F)F)cc1Cl | 67.4% (active)
46 | COC(=O)c1cc(S(=O)(=O)N2CCN(c3cc(C)ccc3C)CC2)c[nH]1 | 17.7%
47 | Cc1ccc(Oc2nc(-c3ccccn3)nc3ccccc23)cc1 | 35.5% (active)
